This note sets out measurements from PubChem BioAssay (Tox21).

Records with an inconclusive call do not appear. Entries that show only a call come without a potency. Where a structure was tested more than once in an assay, its records may differ in their call. Activity calls are given as the source filed them. Calls follow the shape of the full dose curve.
Potency is read from the fitted curve at half-maximal effect.

This assay is described as follows: qHTS assay to identify small molecule agonists of H2AX - cell viability counter screen (AID 1224847). Also: nearly all actives have a fitted effect of over 30% in size. As to activity change, negative = cytotoxicity: top concentration of the series differs between compounds. The conditions noted are these: CHO-K1 viability, CellTiter-Glo luminescence, 3 h; series mostly up to 154 µM; activity change, negative = cytotoxicity: at the top concentration. The text has this:
National Center for Advancing Translational Sciences [NCATS]
NIH Chemical Genomics Center [NCGC]
U.S. Environmental Protection Agency [EPA]
National Institutes of Environmental Health Sciences [NIEHS]
National Toxicology Program [NTP]
U.S. Food and Drug Administration [FDA]
HTRF phospho-H2AX (Ser139) assay (Cisbio Bioassays, US) enables the quantitative detection of the histone variant H2AX when phosphorylated on serine 139. When double-stranded DNA breaks, either by ionizing radiation or endogenous physiological processes, H2AX becomes phosphorylated at Ser139. This phospho-Ser139 serves as a sensitive biomarker for the detection of such breaks, localizing the site of DNA repair. So, HTRF phospho-H2AX Ser139 is a pertinent assay to study genome stability, the cell cycle, DNA repair, and it serves as a biomarker for cancer, and to understand aging. Wild type CHO-K1 cells were used to identify the inducers of Phospho-H2AX Ser 139 from the Tox21 compound collections. Also cytotoxicity of the Tox21 10K compound library against the CHO-K1 cell line was tested by measuring the cell viability using CellTiter-Glo assay (Promega, Madison, WI).
Tox21 Assay Protocol Summary:
The CHO-K1 cells suspended in culture medium containing 10% FBS were dispensed at 1000 cells/ 3 ul/well in 1536-well white wall/solid bottom plates (Greiner Bio-One North America, NC) using a Multidrop Combi (Thermo Fisher Scientific Inc., Waltham, MA). After the assay plates were incubated at 37C overnight, 23 nl of compounds at 15 concentrations (from 5-48 columns) or positive control (from 1 to 4 columns) were transferred to the assay plates using a Pintool station (Wako, San Diego, CA) into each well resulting in a final DMSO concentration of 0.76%. After 3hr incubation at 37C, 3 uL/well CellTiter-Glo luminescent cell viability reagent (Promega Corporation, Madison, WI) was added using a Flying Reagent Dispenser (FRD) (Aurora Discovery, CA). After incubation at room temperature for 30 min, the luminescence intensity was read using a ViewLux plate reader (PerkinElmer, Waltham, MA).
(Quantitative high-throughput screening tests each substance at several concentrations.)
As for `CN1C(C(=O)Nc2ccccn2)=C(O)c2ccccc2S1(=O)=O`, the Potency result is “inactive”.

Turning to `COc1ccc(C(=O)CC(=O)c2ccc(C(C)(C)C)cc2)cc1`, the Potency result is “inactive”.

For the compound `Cc1ccc2c(n1)Oc1ccc(C(C)C(=O)OCC(=O)N(C)C)cc1C2` (stereo not given), the Potency entry was “inactive”. As for `O=S(=O)(O)c1ccc(O)cc1`, the Potency result is “inactive”. With `CCCCCCCCCC(=O)OC`, the Potency result is “inactive”. Regarding `c1ccc2cc(Nc3ccc(Nc4ccc5ccccc5c4)cc3)ccc2c1`, the Potency entry was “inactive”.

Take `COc1ccc(OC)c(C(O)CNC(=O)CN)c1` (stereo not given): the Potency result was “inactive”.

Take `CC(C)OB(OC(C)C)OC(C)C`: the Potency result is “inactive”.

As for `CN(C)CCN(Cc1cccs1)c1ccccn1`, the Potency entry is “inactive”. For `C[C@]12CCC(=O)C=C1CC[C@@H]1[C@@H]2C(=O)C[C@@]2(C)[C@H]1CC[C@]2(O)C(=O)CO`, the Potency result is “inactive”. Still for that read-out and setting: then `C[Si](C)(C)O[Si](C)(C)C`, with “inactive”. Take `CC(C)(C)NC(=O)[C@H]1CC[C@H]2[C@@H]3CC[C@H]4NC(=O)C=C[C@]4(C)[C@H]3CC[C@]12C`: the “activity change, negative = cytotoxicity” value is -3.44% [at 70.9 µM] (inactive). `CC(CCC(=O)O)(c1ccc(O)cc1)c1ccc(O)cc1`: the Potency entry was “inactive”. As for `C#C[C@]1(O)CC[C@H]2[C@@H]3CCC4=Cc5oncc5C[C@]4(C)[C@H]3CC[C@@]21C`, the Potency was 89.8 µM (active).

In the case of `O=Cc1ccccc1O`, the Potency result is “inactive”. For `Cc1ccc(C(=O)c2cc(O)c(O)c([N+](=O)[O-])c2)cc1`, the “activity change, negative = cytotoxicity” value is 2.52% [at 70.9 µM] (inactive). Regarding `C=CC(C)(CCC=C(C)C)OC(C)=O` (stereo not given), the Potency entry was “inactive”. Regarding `OCCO`, the Potency entry is “inactive”. Turning to `O=C(c1ccc(OCCN2CCCCC2)cc1)c1c(-c2ccc(O)cc2)sc2cc(O)ccc12`, the Potency was 113 µM (active) and inactive. On to `OC(CCl)CCl`, for which the Potency result is “inactive”. Consider `OC[C@H]1O[C@@H]2O[C@H]3[C@H](O)[C@@H](O)[C@@H](O[C@H]4[C@H](O)[C@@H](O)[C@@H](O[C@H]5[C@H](O)[C@@H](O)[C@@H](O[C@H]6[C@H](O)[C@@H](O)[C@@H](O[C@H]7[C@H](O)[C@@H](O)[C@@H](O[C@H]8[C@H](O)[C@@H](O)[C@@H](O[C@H]1[C@H](O)[C@H]2O)O[C@@H]8CO)O[C@@H]7CO)O[C@@H]6CO)O[C@@H]5CO)O[C@@H]4CO)O[C@@H]3CO`, for which the Potency entry is “inactive”.

`COc1cccc2c1C(=O)c1c(O)c3c(c(O)c1C2=O)C[C@@](O)(C(=O)CO)C[C@@H]3O[C@H]1C[C@H](N)[C@H](O)[C@H](C)O1`: the Potency entry was “inactive”. Consider `O=C1OC2(c3cc(Br)c(O)c(Br)c3Oc3c2cc(Br)c(O)c3Br)c2c(Cl)c(Cl)c(Cl)c(Cl)c21`, for which the Potency is 7.14 µM (active).

Consider `O=C1c2cccc(O)c2C(=O)c2c(O)cccc21`, for which the Potency result is “inactive”. `COc1cc([C@@H]2c3cc4c(cc3[C@H](O)[C@H]3COC(=O)[C@H]23)OCO4)cc(OC)c1OC`: the Potency entry is “inactive”. Turning to `O=C(O)c1ccccc1Nc1cccc(C(F)(F)F)c1`, the Potency entry was “inactive”. As for `O=C=Nc1ccc(Cc2ccc(N=C=O)cc2)cc1`, the Potency entry was “inactive”. Regarding `CC(C)CC(C)(O)C#CC(C)(O)CC(C)C` (stereo not given), the “activity change, negative = cytotoxicity” value is -10.7% (inactive). Consider `O=[N+]([O-])c1ccc2c(c1)Cc1ccccc1-2`, for which the Potency result was “inactive”. In the case of `C#C[C@]1(O)CC[C@H]2[C@@H]3CCc4cc(OC)ccc4[C@H]3CC[C@@]21C`, the Potency was 45 µM (active). On to `C[C@]12CC[C@H]3[C@@H](CCC4=CC(=O)CC[C@@]43C)[C@@H]1CC[C@@H]2C(=O)CO`, for which the “activity change, negative = cytotoxicity” value is -5.35% [at 70.9 µM] (inactive).

With `c1ccncc1`, the Potency entry was “inactive”. `CCCc1c(OCCCCc2nn[nH]n2)ccc(C(C)=O)c1O`: the Potency entry is “inactive”.

For `CCCCCCCCCCCO`, the Potency entry is “inactive”.

On to `C=C(C)C(=O)OCCOC(=O)C(=C)C`, for which the Potency entry is “inactive”. Consider `O=C(COc1ccc(Cl)cc1)N1CCN(Cc2ccc3c(c2)OCO3)CC1`, for which the Potency was 101 µM (active) and inactive. With `C/C=C/C(=O)O`, the Potency entry is “inactive”. Consider `CC(=O)CC/C=C(\C)CCC=C(C)C`, for which the Potency entry is “inactive”. Consider `CCCCC(CC)COCC1CO1` (stereo not given), for which the Potency entry was “inactive”. `Cc1cccc(C(=O)O)c1`: the Potency entry is “inactive”.
